Reference: the supplement of paper PMC8728848
This excerpt belongs to a sample that is enriched for the strongest signals.

Legend:
Test in all cases: glycan array binding signal (z-score within array); higher = stronger binding
Conditions in all cases: glycan notation: IUPAC condensed, linker removed
[1] = biological target: Fuc(a1-2)Gal(b1-3)GlcNAc(b1-2)Man(a1-3)[Fuc(a1-2)Gal(b1-3)GlcNAc(b1-2)Man(a1-6)]Man(b1-4)GlcNAc(b1-4)GlcNAc
Outline: (§1)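 Negative Z-scores can be read as non-binding. The Z-score is calculated within each array and then averaged across arrays of one protein sequence at different concentrations or buffers and across linkers. Arrays, 3228 in all, were curated from the Consortium for Functional Glycomics database and kept only where the protein sequence was available.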

[2] = biological target: Fuc(a1-2)Gal(b1-3)[Fuc(a1-4)]GlcNAc(b1-2)Man(a1-3)[Fuc(a1-2)Gal(b1-3)[Fuc(a1-4)]GlcNAc(b1-2)Man(a1-6)]Man(b1-4)GlcNAc(b1-4)[Fuc(a1-6)]GlcNAc(b1-4)[Fuc(a1-6)]GlcNAc
Outline: as §1

[3] = biological target: Fuc(a1-2)Gal(b1-4)GlcNAc(b1-2)Man(a1-3)[Fuc(a1-2)Gal(b1-4)GlcNAc(b1-2)Man(a1-6)]Man(b1-4)GlcNAc(b1-4)[Fuc(a1-6)]GlcNAc
Outline: as §1

[4] = biological target: Fuc(a1-2)Gal(b1-4)[Fuc(a1-3)]GlcNAc(b1-2)Man(a1-3)[Fuc(a1-2)Gal(b1-4)[Fuc(a1-3)]GlcNAc(b1-2)Man(a1-6)]Man(b1-4)GlcNAc(b1-4)[Fuc(a1-6)]GlcNAc
Outline: as §1

[5] = biological target: Fuc(a1-2)[Gal(a1-3)]Gal(b1-4)[Fuc(a1-3)]GlcNAc
Outline: as §1

[6] = biological target: Fuc(a1-2)[GalNAc(a1-3)]Gal(b1-4)[Fuc(a1-3)]GlcNAc(b1-3)GalNAc
Outline: as §1

[7] = biological target: Fuc(a1-2)[GalNAc(a1-4)]Gal(b1-4)GlcNAc
Outline: as §1

[8] = biological target: Fuc(a1-3)[Gal(b1-4)]GlcNAc6S
Outline: as §1

[9] = biological target: Fuc(b1-3)GlcNAc
Outline: as §1

[10] = biological target: Gal(a1-3)Gal(b1-3)GlcNAc(b1-2)Man
Outline: as §1

[11] = biological target: Gal(a1-3)Gal(b1-4)[Fuc(a1-3)]GlcNAc
Outline: as §1

[12] = biological target: Gal(a1-3)GalNAc
Outline: as §1

[13] = biological target: Gal(a1-3)[Gal(a1-4)]Gal(b1-4)GlcNAc
Outline: as §1

[14] = biological target: Gal(a1-4)Gal(b1-4)Glc
Outline: as §1

[15] = biological target: Gal(b1-3)GalNAc(a1-3)[Fuc(a1-2)]Gal(b1-4)GlcNAc
Outline: as §1

[16] = biological target: Gal(b1-3)GlcNAc(b1-3)GalNAc
Outline: as §1

[17] = biological target: Gal(b1-3)GlcNAc6S
Outline: as §1

[18] = biological target: Gal(b1-3)[Fuc(a1-4)]GlcNAc(b1-2)Man
Outline: as §1

[19] = biological target: Gal(b1-3)[Fuc(a1-4)]GlcNAc(b1-2)Man(a1-3)[Gal(b1-3)[Fuc(a1-4)]GlcNAc(b1-2)Man(a1-6)]Man(b1-4)GlcNAc(b1-4)[Fuc(a1-6)]GlcNAc
Outline: as §1

[20] = biological target: Gal(b1-3)[Fuc(a1-4)]GlcNAc(b1-6)GalNAc
Outline: as §1

[21] = biological target: Gal(b1-4)GlcNAc(b1-3)Gal(b1-4)GlcNAc(b1-2)Man(a1-3)[Gal(b1-4)GlcNAc(b1-3)Gal(b1-4)GlcNAc(b1-2)Man(a1-6)]Man(b1-4)GlcNAc(b1-4)GlcNAc
Outline: as §1

[22] = biological target: Gal(b1-4)GlcNAc(b1-3)Gal(b1-4)GlcNAc(b1-2)[Gal(b1-4)GlcNAc(b1-3)Gal(b1-4)GlcNAc(b1-6)]Man(a1-6)[Gal(b1-4)GlcNAc(b1-3)Gal(b1-4)GlcNAc(b1-2)Man(a1-3)]Man(b1-4)GlcNAc(b1-4)[Fuc(a1-6)]GlcNAc
Outline: as §1

[23] = biological target: Gal(b1-4)GlcNAc(b1-3)Gal(b1-4)GlcNAc(b1-3)Gal(b1-4)GlcNAc(b1-2)Man(a1-3)[Gal(b1-4)GlcNAc(b1-3)Gal(b1-4)GlcNAc(b1-3)Gal(b1-4)GlcNAc(b1-2)Man(a1-6)]Man(b1-4)GlcNAc(b1-4)GlcNAc
Outline: as §1

[24] = biological target: GalNAc(a1-3)GalNAc(b1-3)Gal(a1-4)Gal(b1-4)Glc
Outline: as §1

[25] = biological target: GalNAc(b1-4)GlcNAc
Outline: as §1

[26] = biological target: GalNAc(b1-4)GlcNAc(b1-3)GalNAc(b1-4)GlcNAc
Outline: as §1

[27] = biological target: GlcNAc(a1-4)Gal(b1-4)GlcNAc(b1-3)Gal(b1-4)GlcNAc
Outline: as §1

[28] = biological target: GlcNAc(b1-3)Gal(b1-4)GlcNAc(b1-2)[GlcNAc(b1-3)Gal(b1-4)GlcNAc(b1-6)]Man(a1-6)[GlcNAc(b1-3)Gal(b1-4)GlcNAc(b1-2)Man(a1-3)]Man(b1-4)GlcNAc(b1-4)GlcNAc
Outline: as §1

[29] = biological target: GlcNAc(b1-3)Gal(b1-4)GlcNAc(b1-3)Gal(b1-4)GlcNAc(b1-2)Man(a1-3)[GlcNAc(b1-3)Gal(b1-4)GlcNAc(b1-3)Gal(b1-4)GlcNAc(b1-2)Man(a1-6)]Man(b1-4)GlcNAc(b1-4)GlcNAc
Outline: as §1

[30] = biological target: GlcNAc(b1-3)Gal(b1-4)GlcNAc(b1-3)GalNAc
Outline: as §1

[31] = biological target: GlcNAc(b1-3)GalNAc
Outline: as §1

[32] = biological target: Neu5Ac(a2-3)Gal(b1-3)GalNAc6S
Outline: as §1

[33] = biological target: Neu5Ac(a2-3)Gal(b1-4)GlcNAc(b1-2)[Neu5Ac(a2-3)Gal(b1-4)GlcNAc(b1-4)]Man(a1-3)[GlcNAc(b1-4)][Neu5Ac(a2-3)Gal(b1-4)GlcNAc(b1-2)[Neu5Ac(a2-3)Gal(b1-4)GlcNAc(b1-6)]Man(a1-6)]Man(b1-4)GlcNAc(b1-4)GlcNAc
Outline: as §1

[34] = biological target: Neu5Ac(a2-3)Gal(b1-4)[Fuc(a1-3)]GlcNAc(b1-2)Man
Outline: as §1

[35] = biological target: Neu5Ac(a2-3)Gal(b1-4)[Fuc(a1-3)]GlcNAc(b1-3)Gal(b1-4)GlcNAc
Outline: as §1

[36] = biological target: Neu5Ac(a2-6)Gal
Outline: as §1

[37] = biological target: Neu5Ac(a2-6)Gal(b1-4)GlcNAc(b1-2)Man
Outline: as §1

[38] = biological target: Neu5Ac(a2-6)Gal(b1-4)GlcNAc(b1-2)Man(a1-3)[GlcNAc(b1-4)][Neu5Ac(a2-6)Gal(b1-4)GlcNAc(b1-2)Man(a1-6)]Man(b1-4)GlcNAc(b1-4)GlcNAc
Outline: as §1

[39] = biological target: Neu5Ac(a2-6)Gal(b1-4)GlcNAc(b1-2)[Neu5Ac(a2-6)Gal(b1-4)GlcNAc(b1-4)]Man(a1-3)[GlcNAc(b1-4)][Neu5Ac(a2-6)Gal(b1-4)GlcNAc(b1-4)Man(a1-6)]Man(b1-4)GlcNAc(b1-4)GlcNAc
Outline: as §1

[40] = biological target: Neu5Ac(a2-6)Gal(b1-4)GlcNAc(b1-3)Gal(b1-4)GlcNAc(b1-3)Gal(b1-4)GlcNAc(b1-2)Man(a1-3)[Neu5Ac(a2-6)Gal(b1-4)GlcNAc(b1-3)Gal(b1-4)GlcNAc(b1-3)Gal(b1-4)GlcNAc(b1-2)Man(a1-6)]GalNAc
Outline: as §1

[41] = biological target: Neu5Ac(a2-8)Neu5Ac(a2-8)Neu5Ac(a2-3)Gal(b1-4)Glc
Outline: as §1

[42] = biological target: Neu5Gc(b2-6)Gal(b1-4)GlcNAc
Outline: as §1

YASPKCFRYPNGVLACT [Odorranalectin (Odorrana grahami), B3TFE9_RANGR]
glycan array binding signal (z-score) [1]: 0.133
glycan array binding signal (z-score) [2]: 1.89
glycan array binding signal (z-score) [3]: -0.142
glycan array binding signal (z-score) [4]: 3.75
glycan array binding signal (z-score) [5]: 0.56
glycan array binding signal (z-score) [6]: 2.29
glycan array binding signal (z-score) [7]: -0.278
glycan array binding signal (z-score) [8]: -0.198
glycan array binding signal (z-score) [9]: -0.094
glycan array binding signal (z-score) [10]: -0.387
glycan array binding signal (z-score) [11]: -0.625
glycan array binding signal (z-score) [12]: 0.618
glycan array binding signal (z-score) [13]: 1.47
glycan array binding signal (z-score) [14]: 0.575
glycan array binding signal (z-score) [15]: -0.258
glycan array binding signal (z-score) [16]: -0.188
glycan array binding signal (z-score) [17]: -0.064
glycan array binding signal (z-score) [18]: 3.92
glycan array binding signal (z-score) [19]: -0.246
glycan array binding signal (z-score) [20]: -0.061
glycan array binding signal (z-score) [21]: 7.59
glycan array binding signal (z-score) [22]: 0.555
glycan array binding signal (z-score) [23]: 2.11
glycan array binding signal (z-score) [24]: -0.385
glycan array binding signal (z-score) [25]: 4.83
glycan array binding signal (z-score) [26]: 0.347
glycan array binding signal (z-score) [27]: -0.376
glycan array binding signal (z-score) [28]: 8.95
glycan array binding signal (z-score) [29]: 3.67
glycan array binding signal (z-score) [30]: 0.083
glycan array binding signal (z-score) [31]: -0.315
glycan array binding signal (z-score) [32]: 0.438
glycan array binding signal (z-score) [33]: -0.481
glycan array binding signal (z-score) [34]: -0.405
glycan array binding signal (z-score) [35]: -0.026
glycan array binding signal (z-score) [36]: -0.415
glycan array binding signal (z-score) [37]: -0.092
glycan array binding signal (z-score) [38]: -0.309
glycan array binding signal (z-score) [39]: -0.055
glycan array binding signal (z-score) [40]: 7.51
glycan array binding signal (z-score) [41]: -0.429
glycan array binding signal (z-score) [42]: -0.155
